Results on 16 compounds are retold here after PubChem BioAssay (EPA / NIEHS).

Calls of active or inactive are those of the source. The calls were made as follows: active = hit-call score of the fitted dose curve at least 0.9, where 1 is the maximum; inactive = score below 0.9.

This test in a line: CCTE_Shafer_MEA_acute_cross_correlation_area: CCTE's Neural Acute Assay for Area of Cross Correlation, Shafer Lab (AID 2284024).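 Also: curves fitted for loss of cross-correlation area so actives lower synchrony.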 The protocol:
CCTE_Shafer_MEA_acute assay is conducted using Axion Biosystems 48 well microelectrode array (MEA) plates and Maestro recording system. Each well of the MEA plate contains a grid of 16 microelectrodes embedded in the culture surface. Electrically active cells, such as neurons, can be cultured over the electrodes, and electrical activity in these cells can be recorded extracellularly. The spontaneous firing of neurons is captured from each electrode on a microsecond timescale providing both temporally and spatially precise data. […] The CCTE_Shafer_MEA_acute assay uses primary cultures of rat cortical neurons. As these cultures mature over time, neural networks develop functional activity and form cohesive networks in which electrical activity can be highly coordinated. Baseline 40-minute recordings are made on days post-plating 13 or 15, followed by a secondary 40-minute recording after chemical exposure.CCTE_Shafer_MEA_acute_cross_correlation_area is a component of the CCTE_Shafer_MEA_acute assay. It measures the area under the well-wide pooled inter-electrode cross-correlation of action potential firing (not normalized to auto-correlations) within a window centered around 0 for the phase lag during a recording in a microelectrode array (MEA) using Axion Biosystems Maestro 768 channel amplifier with the AxIS adaptive spike detector. The recordings before and after chemical treatment are used to calculate a percent change in the cross correlation area in each well.Data from the assay component CCTE_Shafer_MEA_acute_cross_correlation_area was analyzed into 1 assay endpoint. This assay endpoint, CCTE_Shafer_MEA_acute_cross_correlation_area, was analyzed in the negative analysis fitting direction relative to DMSO as the negative control and baseline of activity. Using a type of functional reporter, gain or loss-of-signal activity can be used to understand electrical activity.
Spontaneous activity in the cortical cultures was recorded using an Axion Biosystems Maestro 768 channel amplifier and Axion Integrated Studios (AxIS) v1.8 (or later) software. The amplifier recorded from all channels simultaneously (gain = 1200 x; sampling rate = 12.5 kHz/channel): raw signals were filtered with a Butterworth band-pass filter (300-5000 Hz), which filters out slower local field potentials leaving only fast potentials, i.e., "spikes", arising from extracellular currents associated with action potentials (Pine 2006; Wheeler and Nam 2011). On-line spike detection of filtered signals was conducted with the AxIS adaptive spike detector, using a threshold of 8x the root mean squared (rms) noise on each channel. Any electrodes with rms noise levels greater than 5 uV were grounded (e.g., no data were recorded). Once grounded, an electrode was grounded for the duration of the experiment. All recordings were conducted at 37 C. Wells were deemed usable if on the day of the exposure >/= 10 electrodes were active (defined as >/= 5 spikes/min). On DIV 13 or 15, a minimum of three wells from one cortical culture preparation were treated with each compound (0.03-40 uM). Prior to recording baseline activity, each mwMEA plate was placed in the Maestro at 37 C and allowed to sit for 20 min while firing rates stabilized. Baseline activity (40 min) was recorded before the addition of each compound. An additional 40 min of spontaneous activity was recorded in the presence of each compound. Changes in network parameters relative to baseline were assessed following compound treatment.
`COP(=O)(CCC(=O)NCO)OC`: the call was inactive.
Turning to `ClC(Cl)(Cl)c1ccccc1`, the call was inactive.
On to `Cc1ccc(N)cc1N`, for which the call was inactive.
As to `CC(Cl)(Cl)C(=O)O`, the outcome was inactive.
Turning to `COCCOCCO`, the compound was called inactive.
Regarding `CCC1(c2ccccc2)C(=O)N=C(O)NC1=O` (stereo unspecified), the compound was called inactive.
For `ClC1=C(Cl)C2(Cl)C3C(Cl)C(Cl)CC3C1(Cl)C2(Cl)Cl` (stereo unspecified), the compound was classed as inactive.
For `CCOP(=S)(Oc1ccc([N+](=O)[O-])cc1)c1ccccc1` (stereo unspecified) the value was “inactive”; for `CCC(C)(C)c1ccc(O)cc1`, “inactive”; for `c1ccc2c(c1)Nc1ccccc1S2`, “inactive”.
Take `CCCCC(CC)COP(=O)(Oc1ccccc1)Oc1ccccc1` (stereo unspecified): the compound was classed as inactive.
To `CCOc1ccc(C(C)(C)COCc2cccc(Oc3ccccc3)c2)cc1` belongs “inactive”; to `O=C(O)C1C(C(=O)O)C2(Cl)C(Cl)=C(Cl)C1(Cl)C2(Cl)Cl` (stereo unspecified), “inactive”; to `[N-]=[N+]=[N-]`, “inactive”.
For `CC(C)(C)c1ccccc1OP(=O)(Oc1ccccc1)Oc1ccccc1` the value was “inactive”; for `Nc1ccc2ccccc2c1`, “inactive”.
